The target of this test is E3 ubiquitin-protein ligase XIAP (Homo sapiens) (UniProt P98170). Nature of the test: small molecules binding XIAP protein – biophysical, small-molecule microarray, fluorescence 635 nm, primary screen (AID 1181).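 Further: score merges 667 nm emission and signal to noise over triplicate slides.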 The conditions noted are these: higher = more signal.
Sequence of E3 ubiquitin-protein ligase XIAP (Homo sapiens) (P98170 whole entry, looked up): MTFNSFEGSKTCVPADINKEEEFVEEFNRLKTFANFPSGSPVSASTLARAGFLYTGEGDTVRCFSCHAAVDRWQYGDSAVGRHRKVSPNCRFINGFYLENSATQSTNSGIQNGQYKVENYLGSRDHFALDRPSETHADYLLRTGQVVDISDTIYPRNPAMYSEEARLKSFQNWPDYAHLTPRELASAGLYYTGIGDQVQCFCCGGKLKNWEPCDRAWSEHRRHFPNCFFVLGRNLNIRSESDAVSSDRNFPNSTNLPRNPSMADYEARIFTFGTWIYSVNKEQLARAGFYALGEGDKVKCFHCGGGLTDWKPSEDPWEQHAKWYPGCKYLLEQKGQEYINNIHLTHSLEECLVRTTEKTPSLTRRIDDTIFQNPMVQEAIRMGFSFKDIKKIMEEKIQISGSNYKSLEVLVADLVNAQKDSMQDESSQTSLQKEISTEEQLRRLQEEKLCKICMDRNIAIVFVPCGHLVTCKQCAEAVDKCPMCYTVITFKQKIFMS
For the compound `[N-]=[N+]=NCc1ccccc1C[C@@]1(C(=O)N2CCCCC2)N=C(c2ccc(OCCCO)cc2)O[C@@H]1c1ccccc1`, the composite z-score is -0.279.
The figure for `O=C1O[C@@H](c2ccccc2)[C@@H](c2ccccc2)N2[C@@H](c3ccc(OCCO)cc3)[C@]3(C(=O)Nc4ccccc43)[C@@H](C(=O)O)[C@H]12` is -0.0339; for `CC(CO)N1C(=O)[C@@H]2[C@H]3C(=O)OCC=C[C@H]3OC23C=CCN(C(C)(C)C)C(=O)[C@@H]13` (stereo not given in full) it is 0.252.
In turn, `CN1C(=O)C2C=CC(C(O)c3cccc4ccccc34)N(N3CCCCC3)C2C1=O` (stereo not given) registered a composite z-score of 0.0077.
The figure for `CN(C)C(=O)[C@]1(CCS(=O)(=O)c2ccccc2)N=C(c2ccc(OCCCO)cc2)O[C@@H]1c1ccccc1N=[N+]=[N-]` is 0.273; for `COC(=O)[C@@]1(Cc2ccc(F)cc2)[C@H]2c3cc(C(=O)N4CCCC4)n(CCc4ccc(O)c(O)c4)c3C[C@H]2CN1C(=O)c1ccccc1` it is 0.32; for `CN(C)CCCNC(=O)[C@@]1(c2ccc([N+](=O)[O-])cc2)CC(=O)N(CC23CC4CC(CC(C4)C2)C3)[C@@H]1c1ccc(CO)cc1I` it is -0.0541.
Regarding `Cc1cc(C)c(C(O)C2C=CC3C(=O)NC(=O)C3N2Nc2ccc(Cl)cc2Cl)c(C)c1` (stereo not given), the composite z-score turned out to be 0.0251.
As to `COCCOC(=O)N1C(=O)[C@@]2(c3cc(C#CC4=CCCCC4)ccc31)[C@H](c1ccc(OCCO)cc1)N1[C@H](c3ccccc3)[C@H](c3ccccc3)OC(=O)[C@H]1[C@@H]2C(=O)N1CCN(c2ncccn2)CC1`, the composite z-score turned out to be 0.0219.
For `C=CCC(OC(C)=O)[C@@H]1[C@@H](N(Cc2ccc(-c3ccccc3)cc2)C(=O)Cc2ccc(F)cc2)c2cc(OCCCO)ccc2N1C(=O)Cc1ccc(OC)cc1` (stereo not given in full) the value was 0.0757.

The record behind these values is PubChem BioAssay.
